According to article PMC9911399, “Two distinct binding modes provide the RNA-binding protein RbFox with extraordinary sequence specificity”:
Substitutions are numbered along the chain they refer to; changes in the protein carry UniProt numbers. Over roughly 16,000 sequences, “ka relative to ugcaugu” has its median near 0.0091; the highest 2% begin near 0.032. Many of the other results were omitted from the sample, so the highest values are more common in it than they were.

B1: UGCGUUG (DNA:RNA)
RNA: GGGAGACCGGAAUUCAGAUUGUCCUGCGUUGUUAAAUCCCGUCGUAGCCACCA
DNA 1: CAATCTGAATTCCGGTCTCCC
DNA 2: TGGTGGCTACGACGGGATT
B2: CGUUGCG (DNA:RNA)
RNA: B1 RNA with U25C, C27U, G28U, U29G, U30C
DNA 1: CAATCTGAATTCCGGTCTCCC
DNA 2: TGGTGGCTACGACGGGATT
B3: UGUUGCG (DNA:RNA)
RNA: B1 RNA with C27U, G28U, U29G, U30C
DNA 1: CAATCTGAATTCCGGTCTCCC
DNA 2: TGGTGGCTACGACGGGATT
B4: AAUGGAA (DNA:RNA)
RNA: B1 RNA with U25A, G26A, C27U, U29G, U30A, G31A
DNA 1: CAATCTGAATTCCGGTCTCCC
DNA 2: TGGTGGCTACGACGGGATT
B5: GUGCUCC (DNA:RNA)
RNA: B1 RNA with U25G, G26U, C27G, G28C, U30C, G31C
DNA 1: CAATCTGAATTCCGGTCTCCC
DNA 2: TGGTGGCTACGACGGGATT
B6: UGCUCCG (DNA:RNA)
RNA: B1 RNA with G28U, U29C, U30C
DNA 1: CAATCTGAATTCCGGTCTCCC
DNA 2: TGGTGGCTACGACGGGATT
B7: CGUGCUC (DNA:RNA)
RNA: B1 RNA with U25C, C27U, U29C, G31C
DNA 1: CAATCTGAATTCCGGTCTCCC
DNA 2: TGGTGGCTACGACGGGATT
B8: UGGCUCG (DNA:RNA)
RNA: B1 RNA with C27G, G28C, U30C
DNA 1: CAATCTGAATTCCGGTCTCCC
DNA 2: TGGTGGCTACGACGGGATT
B9: GUGCUCU (DNA:RNA)
RNA: B1 RNA with U25G, G26U, C27G, G28C, U30C, G31U
DNA 1: CAATCTGAATTCCGGTCTCCC
DNA 2: TGGTGGCTACGACGGGATT
B10: UGGCCCG (DNA:RNA)
RNA: B1 RNA with C27G, G28C, U29C, U30C
DNA 1: CAATCTGAATTCCGGTCTCCC
DNA 2: TGGTGGCTACGACGGGATT
B11: GUGCUCG (DNA:RNA)
RNA: B1 RNA with U25G, G26U, C27G, G28C, U30C
DNA 1: CAATCTGAATTCCGGTCTCCC
DNA 2: TGGTGGCTACGACGGGATT
B12: UGCUCCC (DNA:RNA)
RNA: B1 RNA with G28U, U29C, U30C, G31C
DNA 1: CAATCTGAATTCCGGTCTCCC
DNA 2: TGGTGGCTACGACGGGATT
B13: UGGCUCC (DNA:RNA)
RNA: B1 RNA with C27G, G28C, U30C, G31C
DNA 1: CAATCTGAATTCCGGTCTCCC
DNA 2: TGGTGGCTACGACGGGATT
B14: CGCUACC (DNA:RNA)
RNA: B1 RNA with U25C, G28U, U29A, U30C, G31C
DNA 1: CAATCTGAATTCCGGTCTCCC
DNA 2: TGGTGGCTACGACGGGATT
B15: AGAGCCU (DNA:RNA)
RNA: B1 RNA with U25A, C27A, U29C, U30C, G31U
DNA 1: CAATCTGAATTCCGGTCTCCC
DNA 2: TGGTGGCTACGACGGGATT
B16: UAUGCGC (DNA:RNA)
RNA: B1 RNA with G26A, C27U, U29C, U30G, G31C
DNA 1: CAATCTGAATTCCGGTCTCCC
DNA 2: TGGTGGCTACGACGGGATT
B17: CUUCGUU (DNA:RNA)
RNA: B1 RNA with U25C, G26U, C27U, G28C, U29G, G31U
DNA 1: CAATCTGAATTCCGGTCTCCC
DNA 2: TGGTGGCTACGACGGGATT
B18: UCCGGCC (DNA:RNA)
RNA: B1 RNA with G26C, U29G, U30C, G31C
DNA 1: CAATCTGAATTCCGGTCTCCC
DNA 2: TGGTGGCTACGACGGGATT
B19: UUACUUG (DNA:RNA)
RNA: B1 RNA with G26U, C27A, G28C
DNA 1: CAATCTGAATTCCGGTCTCCC
DNA 2: TGGTGGCTACGACGGGATT
B20: GAGUGAG (DNA:RNA)
RNA: B1 RNA with U25G, G26A, C27G, G28U, U29G, U30A
DNA 1: CAATCTGAATTCCGGTCTCCC
DNA 2: TGGTGGCTACGACGGGATT

The binders below were run against T1, RBFOX1 RRM (Homo sapiens, UniProt Q9NWB1 109-208) (assay: EMSA; HiTS-Eq, 1 nM pool, 10 min; buffer printed only for the single-RNA assays: 10 mM Tris pH 7.5, 150 mM NaCl, 3.4 mM EDTA, 0.001% NP-40, 30 C). Settings: tags: His6 N-terminal (pET28a); label: 5' 32P.
T1 sequence: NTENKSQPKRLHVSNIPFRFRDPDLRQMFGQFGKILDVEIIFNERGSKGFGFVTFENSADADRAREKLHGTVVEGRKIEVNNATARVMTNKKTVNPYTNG
Method in brief: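 Purified RbFox RRM (wild type or mutant) was equilibrated for 10 min in 50 µL with 1 nM of a 5′-radiolabelled pool of RNA with 7 randomized nucleotides, its flanks annealed to DNA oligonucleotides, across increasing protein concentrations. Free RNA was separated by 8% native PAGE, excised, reverse-transcribed, PCR-barcoded and sequenced on an Illumina HiSeq 2500. Relative association constants came from read-count changes of each variant against the control reaction, normalised to the cognate motif.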

| Binder | binding signal |
| --- | --- |
| B1 | 0.0296 KA relative to UGCAUGU |
| B2 | 0.0173 KA relative to UGCAUGU |
| B3 | 0.0326 KA relative to UGCAUGU |
| B4 | 0.00264 KA relative to UGCAUGU |
| B5 | 0.0357 KA relative to UGCAUGU |
| B6 | 0.0132 KA relative to UGCAUGU |
| B7 | 0.0133 KA relative to UGCAUGU |
| B8 | 0.0396 KA relative to UGCAUGU |
| B9 | 0.0226 KA relative to UGCAUGU |
| B10 | 0.0217 KA relative to UGCAUGU |
| B11 | 0.0432 KA relative to UGCAUGU |
| B12 | 0.00242 KA relative to UGCAUGU |
| B13 | 0.00985 KA relative to UGCAUGU |
| B14 | 0.00834 KA relative to UGCAUGU |
| B15 | 0.00804 KA relative to UGCAUGU |
| B16 | 0.0181 KA relative to UGCAUGU |
| B17 | 0.0135 KA relative to UGCAUGU |
| B18 | 0.00966 KA relative to UGCAUGU |
| B19 | 0.0182 KA relative to UGCAUGU |
| B20 | 0.0102 KA relative to UGCAUGU |
